Assay results taken from PubChem BioAssay (NCATS).
Records with an inconclusive call do not appear. Active and inactive are the calls of the source. Calls come from the whole dose curve; as a rule, active = well fitted curve in the direction sought with a large enough effect in the repeat runs; inconclusive = weak or mixed curves; inactive = no such curve, though single readings can be large; an effect the other way counts as inactive or inconclusive.

Experiments:
[1] = biological target: Cytochrome P450 2D6 (Homo sapiens) (UniProt P10635); test: Cytochrome P450 family 2 subfamily D member 6 (CYP2D6) small molecule antagonists: luciferase biochemical (cell-free) qHTS assay (AID 1645840)
Sequence of Cytochrome P450 2D6 (Homo sapiens) (P10635 whole entry, looked up): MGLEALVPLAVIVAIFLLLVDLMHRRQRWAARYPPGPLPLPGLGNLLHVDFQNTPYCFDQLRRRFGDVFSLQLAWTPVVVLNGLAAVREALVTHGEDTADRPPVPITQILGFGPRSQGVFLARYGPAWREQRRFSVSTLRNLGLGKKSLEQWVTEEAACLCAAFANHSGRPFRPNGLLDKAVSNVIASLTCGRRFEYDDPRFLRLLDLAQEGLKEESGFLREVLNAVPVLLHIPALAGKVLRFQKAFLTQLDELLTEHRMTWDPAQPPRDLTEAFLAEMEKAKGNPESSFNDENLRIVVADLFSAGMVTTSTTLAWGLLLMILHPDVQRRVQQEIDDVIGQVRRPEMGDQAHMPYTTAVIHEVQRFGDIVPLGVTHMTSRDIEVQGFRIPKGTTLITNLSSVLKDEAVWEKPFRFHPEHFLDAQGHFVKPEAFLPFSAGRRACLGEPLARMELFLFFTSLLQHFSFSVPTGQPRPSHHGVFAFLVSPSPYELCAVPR
Procedure, shortened: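 P450-Glo CYP2D6 system: proluciferin substrate converted by enzyme to luciferin, read by luminescence proportional to activity. Enzyme-substrate mix with compound 10 min at room temperature, then NADPH regeneration 1 h before detection reagent.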

[2] = biological target: Cytochrome P450 2C9 (Homo sapiens) (UniProt P11712); test: Cytochrome P450 family 2 subfamily C member 9 (CYP2C9) small molecule antagonists: luciferase biochemical (cell-free) qHTS assay (AID 1645842)
Sequence of Cytochrome P450 2C9 (Homo sapiens) (P11712 whole entry, looked up): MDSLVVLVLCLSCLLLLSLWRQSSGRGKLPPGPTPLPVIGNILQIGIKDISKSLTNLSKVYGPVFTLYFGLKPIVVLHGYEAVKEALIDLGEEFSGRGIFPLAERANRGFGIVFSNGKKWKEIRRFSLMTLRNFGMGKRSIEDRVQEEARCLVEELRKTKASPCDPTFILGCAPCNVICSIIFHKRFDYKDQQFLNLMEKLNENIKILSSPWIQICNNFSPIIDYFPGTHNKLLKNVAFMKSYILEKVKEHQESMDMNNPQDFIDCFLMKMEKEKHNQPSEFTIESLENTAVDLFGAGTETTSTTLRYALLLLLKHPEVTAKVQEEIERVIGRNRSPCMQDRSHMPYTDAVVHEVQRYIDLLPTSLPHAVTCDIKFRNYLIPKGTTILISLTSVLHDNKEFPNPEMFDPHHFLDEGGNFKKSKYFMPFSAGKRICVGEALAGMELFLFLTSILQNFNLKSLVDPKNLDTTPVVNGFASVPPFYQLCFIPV
Procedure, shortened: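 P450-Glo CYP2C9 system: proluciferin substrate with enzyme in mix containing 0.4% BSA, 10 min at room temperature, then NADPH regeneration solution added and incubated 1 h at 37C. Detection reagent stopped reaction; luminescence read after 20 min as RLU.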
Note: nearly all actives have a fitted effect of over 55% in size.
Potency is the fitted concentration of half-maximal effect.

| Structure (SMILES) | Potency [1] | Potency [2] |
| --- | --- | --- |
| COC(C)=O | inactive | inactive |
| CCOc1ccc(-n2c(C(C)N(Cc3cccnc3)C(=O)Cc3ccc(F)c(C(F)(F)F)c3)nc3ncccc3c2=O)cc1 (stereo unspecified) | 23.9 µM (active) | 4.77 µM (active) |
| O=C1C(c2[nH]c3ccc(S(=O)(=O)O)cc3c2O)=Nc2ccc(S(=O)(=O)O)cc21 | inactive | inactive |
| C=CS(=O)(=O)O | inactive | inactive |
| Fc1ccc(-c2nc(-c3c(F)cccc3F)[nH]c2-c2ccncc2)cc1 | 2.68 µM (active) | inactive |
| O=C(OC1CN2CCC1CC2)N1CCc2ccccc2C1c1ccccc1 (stereo unspecified) | 19 µM (active) | inactive |
| O=C(Nc1ccc(N(Cc2ccsc2)C(=O)Cn2nnc3ccccc32)cc1)C1CC1 | 4.77 µM (active) | 1.51 µM (active) |
| Cc1nc(N2CCN(C(=O)c3ccco3)CC2)c2c3c(sc2n1)CCCC3 | 10.7 µM (active) | 4.77 µM (active) |
| O=C(COc1ccc(C(=O)c2ccccc2)cc1)NC1CCN(Cc2ccccc2)CC1 | 0.338 µM (active) | 4.77 µM (active) |
| CCOC(=O)C1=Cc2ccc(C(F)(F)C(F)(F)F)cc2N=C(N)C1 | 3.01 µM (active) | 12 µM (active) |
| CCc1cc2c(cc1CC)CC(NCC(O)c1ccc(O)c3[nH]c(=O)ccc13)C2 (stereo unspecified) | 9.52 µM (active) | inactive |
| CCC[C@@]1(CCc2ccccc2)CC(O)=C([C@H](CC)c2cccc(NS(=O)(=O)c3ccc(C(F)(F)F)cn3)c2)C(=O)O1 | 6.01 µM (active) | 26.8 µM (active) |
| CCCCC(=O)O | inactive | inactive |
